Source: PubChem BioAssay (EPA / NIEHS)
A structure can be active in one record and inactive in another. Active and inactive are the calls of the source. How the source made its calls: active means hit-call score of the fitted dose curve at least 0.9, where 1 is the maximum; inactive means score below 0.9.

Read-out: Monocyte Chemoattractant Protein-1 (MCP1), CCL2 (gene 6347)
Experiment: BSK_SAg_MCP1: BioMAP Diversity Plus: SAg Assay for Monocyte Chemoattractant Protein-1 (MCP1) Biomarker Activity (AID 2283090)
Conditions: primary human HUVEC with PBMC; actives raise or lower the signal
Experimental: BSK_SAg is a cell-based, multiplexed-readout assay that uses umbilical vein endothelium and peripheral blood mononuclear cells, a human vascular primary cell co-culture, with measurements taken at 24 hours after chemical dosing in a 96-well plate.BSK_SAg_MCP1 is an assay component measured in the BSK_SAg assay. It measures MCP-1 antibody related to regulation of gene expression using ELISA technology.Data from the assay component BSK_SAg_MCP1 was analyzed into 1 assay endpoint. This assay endpoint, BSK_SAg_MCP1, was analyzed with bidirectional fitting relative to DMSO as the negative control and baseline of activity. Using a type of binding reporter, gain or loss-of-signal activity can be used to understand changes in the signaling as they relate to the gene CCL2. Furthermore, this assay endpoint can be referred to as a primary readout, because this assay has produced multiple assay endpoints where this one serves a signaling function. To generalize the intended target to other relatable targets, this assay endpoint is annotated to the cytokine intended target family, where the subfamily is chemotactic factor.
The levels of cell surface (or secreted, indicated by the prefix "s") biomarker endpoints were measured by ELISA. Overt cytotoxicity to cells in confluent adherent cultures (all systems other than the BT system) was assessed by measuring total protein levels using sulforhodamine B (SRB) staining in parallel cultures at the time of biomarker measurements, indicated as SRB endpoints. For proliferation assays for adherent cell types, individual cell types are cultured at sub-confluence and relative cell numbers quantified by SRB staining at time points optimized for each system (48 h: 3C and CASM3C systems; 72 h: BT and HDF3CGF systems; 96 h: SAg system). SRB was performed by staining cells with 0.1% SRB after fixation with 10% TCA and reading wells at 560 nm.Viability and proliferation of PBMC (T cells) was quantified by Alamar Blue reduction for the SAg and BT systems. For PBMC viability (referred to as PBMC Cytotoxicity within the assay endpoint names), cells were plated (75,000/well in a 96-well plate) and then chemical samples added for 1 h before addition of activators, SEB and TSST-1 (20 ng/mL final concentration each). Cells were incubated for 90 h. Then, Alamar Blue (20 uL/well) (Invitrogen, Cat DAL1100) was added for 6 h, and the plates were read with a fluorescence microplate reader at 546/580 nm (excitation/emission). For PBMC proliferation, cells were plated and activated as above but incubated for only 16 h prior to addition of Alamar Blue. Plates were read after 6 h.

With `Nc1ccc(-c2ccc(N)c(Cl)c2)cc1Cl` as the compound, how does the outcome read?
The outcome was “inactive”.

`ClC1=C(Cl)[C@]2(Cl)[C@H]3[C@H]([C@H]4C=C[C@H]3C4)[C@@]1(Cl)C2(Cl)Cl` was tested. Which outcome did it give?
The outcome was “inactive”.

How did the outcome turn out when `CCOP(=S)(OCC)SCSP(=S)(OCC)OCC` was run?
Its outcome is “inactive”.

How did the outcome turn out when `O=c1[nH]c(=O)[nH]c(=O)[nH]1` was run?
The outcome was “inactive”.

`CC12CC1(C)C(=O)N(c1cc(Cl)cc(Cl)c1)C2=O` (stereo not given) was tested. Which outcome did it give?
The outcome was “inactive”.

For `COc1cc(OC)nc(NC(=O)NS(=O)(=O)c2ncccc2C(=O)N(C)C)n1`, which outcome is on record?
Its outcome is “inactive”.

For `O=C(O)CCC(F)(C(F)(F)F)C(F)(F)F`, which outcome is on record?
The outcome was “inactive”.

How did the outcome turn out when `CN(C)N=O` was run?
The outcome was “inactive”.

With `CC(=O)C(Cl)C(=O)N(C)C` (stereo not given) as the compound, how does the AC50 read?
The AC50 was 20 µM (active).

`C[C@]12CCC(=O)C[C@@H]1CC[C@@H]1[C@@H]2CC[C@]2(C)[C@@H](O)CC[C@@H]12` was tested. Which AC50 did it give?
The AC50 was 28.2 µM (active).

Which outcome does the source give for `O=Cc1cccc(Oc2ccccc2)c1` here?
The outcome was “inactive”.

`Cc1ccccc1N` was tested. Which outcome did it give?
Its outcome is “inactive”.

`CC(C)(C)CC(C)(C)c1ccc(O)cc1` was tested. Which AC50 did it give?
Its AC50 is 9.24 µM (active).

Which outcome does the source give for `CC(=O)OC(c1ccccc1)C(Cl)(Cl)Cl` (stereo not given) here?
The outcome was “inactive”.

For `CCOP(=S)(OCC)Oc1nc(Cl)c(Cl)cc1Cl`, which AC50 is on record?
The AC50 was 30.1 µM (active).

`COC[C@H](C)N(C(=O)CCl)c1c(C)csc1C` was tested. Which outcome did it give?
Its outcome is “inactive”.

For `COC(=O)c1sccc1S(=O)(=O)NC(=O)Nc1nc(C)nc(OC)n1`, which outcome is on record?
Its outcome is “inactive”.

`CCCCCCCCc1ccc(O)cc1` was tested. Which AC50 did it give?
The AC50 was 32.6 µM (active).

With `CC(=O)[O][Hg][c]1ccccc1` as the compound, how does the AC50 read?
The AC50 was 1.04 µM (active).

With `Oc1ccc(-c2ccccc2)cc1` as the compound, how does the outcome read?
Its outcome is “inactive”.

Which AC50 does the source give for `COP(=S)(OC)Oc1ccc(Sc2ccc(OP(=S)(OC)OC)cc2)cc1` here?
The AC50 was 26.9 µM (active).

With `CCSC(C)CC1CC(=O)C(C(CC)=NOC/C=C/Cl)=C(O)C1` (stereo not given) as the compound, how does the outcome read?
Its outcome is “inactive”.

Which AC50 does the source give for `O=C(OC1CCCCC1)c1ccccc1C(=O)OC1CCCCC1` here?
Its AC50 is 27.8 µM (active).

How did the outcome turn out when `O=C(O)C(F)(F)C(F)(F)C(F)(F)C(F)(F)C(F)(F)C(F)(F)F` was run?
The outcome was “inactive”.

For `ClC1(Cl)C2(Cl)C3(Cl)C4(Cl)C(Cl)(Cl)C5(Cl)C3(Cl)C1(Cl)C5(Cl)C24Cl` (stereo not given), which outcome is on record?
The outcome was “inactive”.

For `Cn1sc(Cl)cc1=O`, which AC50 is on record?
Its AC50 is 30.7 µM (active).

What does the source list for `O=C(O)C(F)(F)C(F)(F)C(F)(F)C(F)(F)C(F)(F)C(F)(F)C(F)(F)C(F)(F)C(F)(F)C(F)(F)F`?
outcome: inactive; AC50: 35.1 µM (active)

For `O=C1C2(Cl)C3(Cl)C4(Cl)C(Cl)(Cl)C5(Cl)C3(Cl)C1(Cl)C5(Cl)C24Cl` (stereo not given), which AC50 is on record?
Its AC50 is 11.2 µM (active).

How did the outcome turn out when `CCNc1nc(NC(C)(C)C)nc(SC)n1` was run?
The outcome was “inactive”.

With `CCC(=O)C(CC(C)N(C)C)(c1ccccc1)c1ccccc1` (stereo not given) as the compound, how does the outcome read?
Its outcome is “inactive”.

For `ClCC(Cl)CCl`, which outcome is on record?
Its outcome is “inactive”.

With `C=C(C)C(=O)[O][Sn]([CH2]CCC)([CH2]CCC)[CH2]CCC` as the compound, how does the AC50 read?
Its AC50 is 0.352 µM (active).

Which outcome does the source give for `CCCCCCCCC(=O)NCc1ccc(O)c(OC)c1` here?
Its outcome is “inactive”.

How did the outcome turn out when `CCCCC(CC)CO[N+](=O)[O-]` (stereo not given) was run?
Its outcome is “inactive”.

With `CC(C)c1ccc(CO)cc1` as the compound, how does the outcome read?
Its outcome is “inactive”.

`CC(C)(c1ccccc1)c1ccc(O)c(C(C)(C)c2ccccc2)c1` was tested. Which AC50 did it give?
Its AC50 is 9.77 µM (active).

For `ClC(Cl)=C(Cl)C(Cl)=C(Cl)Cl`, which outcome is on record?
Its outcome is “inactive”.

`O=C(O)C(Cl)(Cl)Cl` was tested. Which outcome did it give?
Its outcome is “inactive”.

Which outcome does the source give for `COC(=O)Cc1ccccc1` here?
The outcome was “inactive”.
